Test results published in PubChem BioAssay AID1159580 (chemical genetic matrix, 2015).
Screen size: about 5,500 compounds; about 2,000 (36%) were called active. About 18% were inconclusive and are not listed. No stated cut-off is given here; in the data, active means normalized growth mostly below about 0.91 (no sharp cut-off); inconclusive means no clear call, values can overlap the other calls; inactive means mostly above about 0.92. The list shows a part of the results.

Test: chemical genetic growth profiling, strain panel (AID 1159580);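 further: tested at 20 µM; growth read once vehicle control cultures reached saturation at 30 °C; 1 = growth at the plate median or of vehicle wells; lower values mean less growth of the strain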
Conditions: growth OD
[1] = S. cerevisiae deletion strains, locus YDR150W, strain NUM1, hits give low values
[2] = S. cerevisiae deletion strains, locus YGR229C, strain SMI1, hits give low values
[3] = S. cerevisiae deletion strains, locus YJR075W, strain HOC1, hits give low values
[4] = S. cerevisiae deletion strains, locus YMR263W, strain SAP30, hits give low values
[5] = S. cerevisiae deletion strains, locus YAL013W, strain DEP1, hits give low values
[6] = S. cerevisiae deletion strains, locus YBR229C, strain ROT2, hits give low values
[7] = S. cerevisiae deletion strains, locus YDL101C, strain DUN1, hits give low values
[8] = S. cerevisiae deletion strains, locus YEL061C, strain CIN8, hits give low values
[9] = S. cerevisiae deletion strains, locus YGR078C, strain PAC10, hits give low values
[10] = S. cerevisiae deletion strains, locus YHR030C, strain SLT2, hits give low values
[11] = S. cerevisiae deletion strains, locus YHR087W, strain rtc3, hits give low values
[12] = S. cerevisiae deletion strains, locus YJR043C, strain POL32, hits give low values
[13] = S. cerevisiae deletion strains, locus YLR039C, strain RIC1, hits give low values
[14] = S. cerevisiae deletion strains, locus YLR058C, strain SHM2 (second series), hits give low values
[15] = S. cerevisiae deletion strains, locus YLR085C, strain ARP6, hits give low values
[16] = S. cerevisiae deletion strains, locus YLR262C, strain YPT6, hits give low values
[17] = S. cerevisiae deletion strains, locus YML094W, strain GIM5, hits give low values
[18] = S. cerevisiae deletion strains, locus YMR219W, strain ESC1, hits give low values
[19] = S. cerevisiae deletion strains, locus YNL153C, strain GIM3, hits give low values
[20] = S. cerevisiae deletion strains, locus YNL298W, strain CLA4 (second series), hits give low values
[21] = S. cerevisiae deletion strains, locus YNL322C, strain KRE1, hits give low values
[22] = S. cerevisiae deletion strains, locus YNR030W, strain Alg12, hits give low values
[23] = S. cerevisiae deletion strains, locus YPL055C, strain LGE1, hits give low values
[24] = S. cerevisiae deletion strains, locus YPL241C, strain CIN2, hits give low values
[25] = S. cerevisiae deletion strains, locus YPR135W, strain CTF4, hits give low values
[26] = S. cerevisiae strains, strain wild type, hits give low values

Measured: normalized growth

C[N+](C)(C)CCO
active: [3] 1.09 [resistant]
inactive: S. cerevisiae deletion strains, locus YAL040C, strain CLN3, hits give low values 1.04 | S. cerevisiae deletion strains, locus YCL061C, strain MRC1 (second series), hits give low values 1.02 | [1] 1.05 | S. cerevisiae deletion strains, locus YER002W, strain NOP16, hits give low values 0.998 | [2] 1.06 | [4] 1.01 | S. cerevisiae deletion strains, locus YNL175C, strain NOP13, hits give low values 1.02 | S. cerevisiae deletion strains, locus YNL197C, strain WHI3, hits give low values 0.996 | S. cerevisiae deletion strains, locus YNL224C, strain SQS1, hits give low values 1.01 | S. cerevisiae deletion strains, locus YOR083W, strain WHI5 (second series), hits give low values 1.08

Cc1cccc(NC(=S)NCc2ccncc2)c1
inactive: [5] 1 | [6] 1 | [7] 0.988 | [1] 1 | [8] 1.01 | [9] 1.01 | [2] 0.992 | [10] 0.857 | [11] 0.99 | S. cerevisiae deletion strains, locus YJL187C, strain SWE1, hits give low values 1.02 | [12] 1 | [3] 0.987 | [13] 1.01 | [14] 1.01 | [15] 0.88 | [16] 1.01 | [17] 0.974 | [18] 1.01 | [4] 0.981 | [19] 0.993 | [20] 1.01 | [21] 1.01 | [22] 1.03 | [23] 1.03 | [24] 0.998 | [25] 0.928 | [26] 0.997

O=C(Nc1ccc(Cl)c(Cl)c1)c1ccccc1
active: [5] 0.885 | [6] 0.892 | [8] 0.813 | [9] 0.84 | [10] 0.579 | [11] 0.846 | [12] 0.906 | [3] 0.771 | [13] 0.271 | [14] 0.876 | [15] 0.504 | [16] 0.318 | [17] 0.797 | [18] 0.895 | S. cerevisiae deletion strains, locus YMR307W, strain GAS1, hits give low values 0.453 | [20] 0.747 | [21] 0.8 | [22] 0.761 | [23] 0.754 | [24] 0.754 | [25] 0.406 | [26] 0.908
inactive: [7] 0.931 | [1] 0.889 | S. cerevisiae deletion strains, locus YNL128W, strain TEP1, hits give low values 0.933 | [19] 0.942
